The values that follow come from PubChem BioAssay AID588342 (National Center for Advancing Translational Sciences (NCATS), 2011).

The campaign covered roughly 360,000 compounds. About 25,000 (6.9%) were called active. Inconclusive results (about 9%) are left out. The call rests on the fitted dose curve; in most records, active means well fitted inhibition curve with a large enough effect; inconclusive means small, poorly fitted or top-dose-only effect; inactive means flat fitted curve, though single readings scatter. Many of the other results were omitted from the sample, so actives are more common in it than they were.
Potency means the concentration at half of the fitted maximal effect.

Luciferin 4-monooxygenase (Photinus pyralis), sequence (P08659 whole entry, looked up): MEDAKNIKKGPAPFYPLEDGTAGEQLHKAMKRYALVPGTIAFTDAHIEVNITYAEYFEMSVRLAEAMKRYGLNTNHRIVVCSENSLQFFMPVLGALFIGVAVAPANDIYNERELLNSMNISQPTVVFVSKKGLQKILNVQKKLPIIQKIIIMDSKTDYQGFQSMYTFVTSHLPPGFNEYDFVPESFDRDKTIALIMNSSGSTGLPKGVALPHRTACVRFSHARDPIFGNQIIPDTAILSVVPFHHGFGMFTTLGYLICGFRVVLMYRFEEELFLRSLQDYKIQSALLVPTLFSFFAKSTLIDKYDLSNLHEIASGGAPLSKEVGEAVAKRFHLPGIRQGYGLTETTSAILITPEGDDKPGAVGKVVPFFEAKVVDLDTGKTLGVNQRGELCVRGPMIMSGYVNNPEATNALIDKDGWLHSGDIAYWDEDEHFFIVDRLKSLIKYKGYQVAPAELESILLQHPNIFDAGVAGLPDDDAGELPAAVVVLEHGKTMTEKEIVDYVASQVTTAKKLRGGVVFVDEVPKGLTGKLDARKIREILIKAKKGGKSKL

The experiment has as its target Luciferin 4-monooxygenase (Photinus pyralis) (UniProt P08659). In words: qHTS profiling assay for firefly luciferase inhibitor/activator using purifed enzyme and Km concentrations of substrates (counterscreen for miR-21 project). Further: nearly all actives have a fitted effect of over 55% in size.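 On activity change, negative = inhibition: plate controls were vehicle for no effect and reference inhibitor for full effect.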 Particulars: purified FLuc, luminescence inhibition; series mostly up to 57.5 µM; activity change, negative = inhibition: at the top concentration. A digest of the protocol: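 Biochemical qHTS of compounds, final roughly 60 µM downward over six points, against 10 nM purified firefly luciferase using Km concentrations of substrates (10 uM D-luciferin, 10 uM ATP) in Tris acetate pH 7.5 buffer; luminescence output.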
For `O=C1NC(=O)C(C/C=C/c2ccccc2)C(=O)N1`, the “activity change, negative = inhibition” value is -2.71% (inactive).
For the compound `NC(=O)Cn1cc(C(=O)c2ccccc2F)c2ccccc21`, the “activity change, negative = inhibition” value was -2.49% (inactive).
In the case of `COC(=O)C1=C(c2ccccc2OCc2ccccc2)C[C@@H]2CC[C@H]1N2C(=O)NCc1ccc(OC)cc1`, the “activity change, negative = inhibition” value was 2.51% (inactive).
Still for that read-out and setting: then `COC(=O)C1=C(c2cccc(OCc3ccccc3)c2)C[C@@H]2CC[C@H]1N2C(=O)NCc1ccc(Br)cc1`, with -2.45% (inactive).
On the same count and under the same terms, then `CN(C)CC1CCCCC1=O` (centres undefined), with 3.35% (inactive).
Same read-out and setting: under `COC(=O)C1=C(c2ccc(F)cc2OCc2ccccc2)C[C@@H]2CC[C@H]1N2C(=O)NCc1ccc(Cl)cc1` stands -0.957% (inactive); under `COC(=O)C1=C(c2ccc(-c3ccccc3)c(F)c2)C[C@@H]2CC[C@H]1N2C(=O)NCc1ccc(F)cc1`, -0.451% (inactive).
Regarding `CCCCCn1c(=O)c(C(=O)NCc2ccccn2)c(O)c2ccccc21`, the “activity change, negative = inhibition” value is 0.442% (inactive).
On the same count and under the same terms, under `COc1cccc(N2C(=O)NC(=O)/C(=C\c3cn(C)c4ccccc34)C2=O)c1` stands -6.34% (inactive).
Consider `CC1(C)Cc2c(C#N)c(N3CCNCC3)nc(-c3ccco3)c2CS1`, for which the “activity change, negative = inhibition” value is -1.07% (inactive).
For the compound `CC/C(=N\NC(=O)c1ccccc1O)c1c(O)n(Cc2ccccc2)c(=O)[nH]c1=O`, the Potency is 9.53 µM (active).
On to `Cc1ccc(NN=C2C(=O)OC(C)(C)OC2=O)c(C)c1`, for which the Potency is 9.53 µM (active).
With `CN1CCC(OC(=O)c2cccc(F)c2)CC1`, the “activity change, negative = inhibition” value was -2.03% (inactive).
Same read-out and setting: under `COC(=O)C1=C(c2ccc(F)cc2OCc2ccccc2)C[C@@H]2CC[C@H]1N2C(=O)NCc1ccc(OC)c(OC)c1` stands 0.248% (inactive).
For the compound `CC(=O)Nc1ccc(C(=O)C(Cc2ccccc2)N(C)C)cc1` (centres undefined), the “activity change, negative = inhibition” value was 0.596% (inactive).
On the same count and under the same terms, under `O=c1c2ccccc2nc(/C=C/c2ccco2)n1-c1ccccc1O` stands -4.89% (inactive).
As for `Cc1ccc(C(C)C)c(OCC(=O)N2CCN(CC(=O)N3CCOCC3)CC2)c1`, the “activity change, negative = inhibition” value is -0.447% (inactive).
On the same count and under the same terms, under `COc1cc(-n2c(=S)[nH]c3ccc(C)cc3c2=O)c(Cl)cc1Cl` stands -15% (inactive); under `CN(C)C(=O)Oc1ccc(OCc2cccc[n+]2C)cc1`, 5.09% (inactive); under `CCOC(=O)c1c(-c2ccccc2)oc2ccc(OC(=O)N(C)C)cc12`, 1.44% [at 2.3 µM] (inactive).
For `CN(C)C(=O)Oc1ccc2c(c1)O/C(=C\c1ccccc1)C2=O`, the Potency was 9.53 µM (active).
For `CC(C)(C)c1ccc(OC(=O)N2CCCCC2)cc1`, the Potency is 10.7 µM (active).
For the compound `CC(C)Oc1ccc(NC(=O)c2cc3ccccc3o2)cc1`, the Potency is 1.51 µM (active).
Turning to `Cn1c(O)c(C=NCCCC(=O)O)c(=O)n(C)c1=O`, the “activity change, negative = inhibition” value is 2.19% (inactive).
On the same count and under the same terms, under `CCN1C(=O)C(=Cc2c(C)n(CC(=O)NCC3CCCO3)c3ccccc23)C(=O)N(CC)C1=S` (centres undefined) stands -22% (inactive); under `COC(=O)C1=C(c2ccc(Cl)c(C(F)(F)F)c2)C[C@@H]2CC[C@H]1N2C(=O)NC(C)C`, 2.4% (inactive).
As for `Cc1ccnc(-n2c(C)cc(/C=C3\C(=O)NC(=S)N(C)C3=O)c2C)c1`, the Potency was 7.57 µM (active).
In the case of `O=C1NC(=O)N(c2ccccc2)C(=O)/C1=C/c1ccc([N+](=O)[O-])s1`, the Potency is 26.9 µM (active).
`COC(=O)C1=C(c2ccc(F)cc2F)C[C@@H]2CC[C@H]1N2C(=O)NC1CC1`: the “activity change, negative = inhibition” value is -0.733% (inactive).
On the same count and under the same terms, then `CCC1(C)CC(CCNCc2ccc(N(C)C)cc2)(c2ccc(F)cc2)CCO1` (centres undefined), with -0.536% (inactive).
Turning to `CSC1=NP(=S)(SC)N(C)c2nc3n(c21)CCC3` (centres undefined), the “activity change, negative = inhibition” value was 2.17% (inactive).
In the case of `COC(=O)C1=C(c2c(C)noc2C)C[C@@H]2CC[C@H]1N2C(=O)NCc1ccc2c(c1)OCO2`, the “activity change, negative = inhibition” value was 6.85% (inactive).
Same read-out and setting: then `Cc1cc(C=C2C(=O)NC(=O)NC2=O)c(C)n1-c1ccncc1`, with -19.9% (inactive).
The same measure, in the same setting: under `CN1CCN(c2cc(N3CCNCC3)ccc2[N+](=O)[O-])CC1` stands 5.49% (inactive).
Consider `Cc1nc2ccc(N3CCN(C)CC3)cc2nc1C`, for which the Potency was 19 µM (active).
In the case of `CCC(=NCCc1ccccc1)c1c(O)n(C2CCCCC2)c(=O)[nH]c1=O`, the “activity change, negative = inhibition” value is -0.859% (inactive).
On the same count and under the same terms, then `O=C(O)COc1ccccc1/C=C1\C(=O)NC(=O)N(CCC2=CCCCC2)C1=O`, with 0.408% (inactive); and `CC(C)CN1CCN(Cc2ccccc2C(F)(F)F)CC1CCO` (centres undefined), with 0.0821% (inactive).
Turning to `Fc1ccc(C2N3CCCN23)cc1` (centres undefined), the “activity change, negative = inhibition” value was -2.06% (inactive).
Same read-out and setting: then `COc1ccc(C(=O)CC2C(=O)N(C)C(=O)N(C)C2=O)cc1`, with -1.78% (inactive); and `CCC(=NCc1ccco1)c1c(O)n(Cc2ccccc2)c(=O)[nH]c1=O`, with 9.59% (inactive); and `CCCCCn1c(=O)c(C(=O)NCc2ccccc2)c(O)c2ccccc21`, with -0.847% (inactive).
Still for that read-out and setting: under `COC(=O)C1=C(c2ccc3ccccc3c2)C[C@@H]2CC[C@H]1N2C(=O)NCCO` stands -1.46% (inactive).
`O=C(Nc1cccc(OC(=O)N2CCCCC2)c1)N1CCOCC1`: the “activity change, negative = inhibition” value was -6.21% (inactive).
